A selection: hits, their analogues and other compounds. The true share with any hit is near 12%.
ALDH1A1 inh = blocks purified human ALDH1A1 activity; P00352; Purified ALDH1A1, NADH fluorescence, propionaldehyde substrate; Potency, µM (series often up to 75.3 µM), hits mostly inhibitors; actives 7.3% (n = 220,000); AID 1030; active means well fitted inhibition curve with a large enough effect, not every such curve was filed as active; inconclusive means small, poorly fitted or top-dose-only effect, or another doubt; inactive means no such curve, though single readings can be large or run the other way
RORg inh = blocks mouse ROR gamma transcriptional activity; Potency, µM (doses to about 53.6 µM), hits mostly inhibitors; P51450; actives 5.4% (n = 310,000); Drosophila S2 Gal4-RORgamma UAS-luciferase reporter, 20 h; AID 2551; further: nearly all actives have a fitted effect of over 60% in size
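Read-out: Photinus luciferase luminescence; inhibitors lower reporter signal. Insect Schneider cells with Gal4-ROR gamma fusion under metallothionein promoter, UAS reporter; 700 uM final copper sulfate induction, 20 hr, ambient temperature.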
Gal4-VP16 FLuc = inhibits Gal4-VP16 luciferase reporter, ROR gamma counter-screen. Drosophila S2 Gal4-VP16 UAS-luciferase, luminescence, 20 h. Potency, µM (doses to about 53.6 µM), actives largely listed as inhibitors. actives 3.5% (n = 310,000). AID 2546;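 further: Gal4-VP16 expression switched on by copper sulfate through the metallothionein promoter; nearly all actives have a fitted effect of over 50% in size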
PLK1 PBD block = blocks phosphopeptide binding to human PLK1 polo-box domain; P53350; Plk1 PBD binding of FITC phosphopeptide, fluorescence polarization; Potency, µM, usual class: inhibitors; actives 2.8% (n = 360,000); further: series mostly up to about 57 µM; nearly all actives have a fitted effect of over 65% in size
Target sequence (P53350 whole entry, looked up, the tested form may be a part): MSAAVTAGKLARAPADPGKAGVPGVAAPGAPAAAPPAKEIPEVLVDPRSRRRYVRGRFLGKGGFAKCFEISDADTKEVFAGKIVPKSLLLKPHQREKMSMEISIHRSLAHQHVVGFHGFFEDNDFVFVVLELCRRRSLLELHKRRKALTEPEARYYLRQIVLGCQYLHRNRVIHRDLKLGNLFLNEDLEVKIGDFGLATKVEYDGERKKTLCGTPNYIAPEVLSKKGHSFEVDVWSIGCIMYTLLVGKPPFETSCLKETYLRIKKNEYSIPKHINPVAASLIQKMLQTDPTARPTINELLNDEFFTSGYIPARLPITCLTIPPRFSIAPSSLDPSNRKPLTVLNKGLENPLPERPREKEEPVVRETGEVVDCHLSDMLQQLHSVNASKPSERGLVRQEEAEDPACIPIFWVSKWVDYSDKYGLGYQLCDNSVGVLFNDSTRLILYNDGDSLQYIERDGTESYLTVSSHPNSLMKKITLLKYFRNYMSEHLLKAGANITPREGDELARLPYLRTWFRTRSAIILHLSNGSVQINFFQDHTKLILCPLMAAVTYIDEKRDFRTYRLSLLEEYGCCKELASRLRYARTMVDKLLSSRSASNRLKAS
Sfp PPTase inh = Sfp phosphopantetheinyl transferase inhibition | Potency, µM, usual class: inhibitors | Q9F4F7 | actives 3.5% (n = 310,000) | Biochemical Sfp PPTase activity, qHTS;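 further: the enzyme is Sfp with the accession as filed and its product quenches rhodamine fluorescence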
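Step 1, compound plus 15 nM Sfp-PPTase, 15 min, room temperature. Step 2, add rhodamine-CoA (5 uM) and BHQ-2-YbbR (12.5 uM). Step 3, read 525/598 nm fluorescence at 0 and 30 min.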
Numbers stand for hits; 0 = inactive; ? = inconclusive; - = no result shown; [ ] = another dose, or the depositor's remark. Unless noted, the call rests on the fitted dose curve; in most records, active means well fitted curve in the direction sought with a large enough effect; inconclusive means small, poorly fitted or top-dose-only effect, or another doubt; inactive means no such curve, though single readings can be large; an effect the other way counts as inactive or inconclusive.

SMILES | ALDH1A1 inh | RORg inh | Gal4-VP16 FLuc | PLK1 PBD block | Sfp PPTase inh
C=C(C)CN(CC)C(=O)CSc1ccc(S(=O)(=O)N2CCN(C)CC2)cn1 | - | - | - | 0 | -
Cc1ccc(S(=O)(=O)N2C[C@H]3n4c(=O)ccc(=O)n4C[C@H](OC(=O)NCC4CCCCC4)[C@@]3(O)C2)cc1 | - | - | - | 0 | -
O=C1CC(N2CCN(c3ccccc3Cl)CC2)C(=O)N1c1ccc(F)cc1 (stereo unspecified) | 0 | 0 | 0 | 0 | 0
COC(=O)[C@H]1[C@H]2C[C@@H]3c4[nH]c5ccccc5c4CCN3C[C@H]2C[C@@H](OC(=O)c2cc(OC)c(OC)c(OC)c2)[C@@H]1OC | - | 7.1µM | ? | - | 0
O=C(CSc1ccccc1F)OCC(=O)N1CCN(C(=O)c2ccco2)CC1 | - | - | - | 0 | -
O=C(CCc1ccc(Oc2cc([N+](=O)[O-])cc([N+](=O)[O-])c2)cc1)N1CCCCCC1 | 13µM | 0 | ? | 0 | 18µM
CC(=O)N[C@@H]1CONC1=O | 0[13.5 µM] | - | - | - | -
COc1ccc(Cl)cc1-c1cc(C(=O)NCC2CCCCC2)[nH]n1 | - | - | - | 0 | -
CCc1c(C)sc(NC(=O)CC#N)c1C#N | 3.5µM | 0 | 0 | ? | 32µM
O=C(N/N=C/c1ccc[nH]1)c1cccnc1 | 0 | ? | 0 | 2.99µM | 0
Cn1c(=O)c2cc(NC(=O)NCc3ccc(Cl)cc3Cl)ccc2n1Cc1ccccc1 | - | - | - | 0 | -
O=C(Nc1cccc(C(=O)N2CCCC2)c1)C1CCCCC1 | - | - | - | 0 | -
O=C(N/N=C/c1ccc(O)cc1)c1cccc(N/N=C/c2ccc(O)cc2)c1 | 22.4µM | 0 | 0 | 0 | 0
O=C(NCC1CCCCC1)c1csc([C@@H]2C[C@H](O)[C@@H](CO)O2)n1 | - | - | - | 0 | -
CCCCn1nnnc1C(c1ccccc1)N1CCN(c2cc(C)ccc2C)CC1 (stereo unspecified) | - | - | - | 0 | -
CCN(c1ccccc1)S(=O)(=O)c1ccc(C(=O)Oc2ccc(C(C)=O)cc2)cc1 | 0 | ? | 10µM | 0 | 0
O=C(Oc1ccc(-c2nnco2)cc1)c1cc(S(=O)(=O)N2CCOCC2)ccc1F | - | - | - | 0 | -
S=c1[nH]nc(-c2ccc(Cl)cc2)n1-c1ccc2c(c1)OCCO2 | ? | 3.2µM | 7.1µM | 0 | ?
CCOC(=O)c1sc(NC(=O)C2CC(=O)N(c3ccc(C)cc3)C2)nc1C (stereo unspecified) | - | 0 | 0 | 0 | 0
Cn1ccs/c1=N\C(=O)Nc1cccc(C(F)(F)F)c1 | - | 0 | 0 | 0 | 0
Cc1c(Cl)cccc1NC(=S)NCC(C)C | 0 | 6.31µM | ? | 0 | 0
Fc1ccccc1/C=N/Nc1nc2ccccc2o1 | - | 6.31µM | 11.2µM | 0 | ?
Nc1nc(N)c(-c2ccccc2)s1 | - | 0 | 0 | - | ?
CC(=O)c1cccc(-n2c(CCC(=O)O)ccc2-c2ccccc2)c1 | - | 0 | 0 | 0 | 71µM
COc1ccc(/C=N\NC(=O)CCc2c(C)n[nH]c2C)c(OC)c1OC | 0 | 0 | 0 | 0 | 0
SMILES | ALDH1A1 inh | RORg inh | Gal4-VP16 FLuc | PLK1 PBD block | Sfp PPTase inh
CCOC(=O)[C@H]1[C@H]2COc3cc(OC)ccc3[C@@H]2N2C(=O)N(c3ccc(Cl)cc3)C(=O)[C@@]12C | - | 0 | 0 | 0 | 0
C/C(CC(=O)Nc1ccc(Cl)c(Cl)c1)=N\NC(N)=S | 0 | 5.6µM | 11µM | 0 | ?
O=C1C(CCc2ccccc2)ON=C(c2cnccn2)N1Cc1ccc(F)cc1 (stereo unspecified) | - | - | - | 0 | -
Cc1ccc(C(=O)Nc2ncc(Cc3ccc(SC(F)F)cc3)s2)cc1 | 0 | 13µM | ? | 0 | 0
CC(C)Sc1nc2c(c(=O)n(C)c(=O)n2C)n1C | 0 | 0 | 0 | 0 | 0
COc1ccc(NC(=O)/C(C#N)=C/c2ccc(-c3ccc(Cl)c(C(=O)O)c3)o2)cc1 | - | 11.2µM | ? | 0 | 0
Cc1nc2ccc(-c3nc4ccc(N)cc4[nH]3)cc2[nH]1 | ? | 11µM | 8.9µM | 0 | 0
CN(C)Cc1nc2c([nH]1)c(=O)n(C)c(=O)n2C | 0 | 0 | 0 | 0 | 56.2µM
O=C(NC(=S)NNS(=O)(=O)c1ccccc1)c1cccnc1 | ? | ? | 0 | ? | 0
CC1CC(C)CN(CCCSc2ccccc2)C1 (stereo unspecified) | 24µM | 0 | 0 | 0 | ?

Screening data: PubChem, National Center for Advancing Translational Sciences (NCATS)
